# The campaign covered roughly 22,000 compounds. About 1,100 (5%) were called active. The entries come from a sample that favours actives as a whole. A number with no mark means an inactive call. Cut-off read from the data, not from the text of the source: active = activity score above about 55%; inconclusive = no clear call, values can overlap the other calls; inactive = below that.
# Experiment: T. cruzi growth inside host cells – cell-based, plate reader, single point, set 2, primary screen (AID 651903);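 note: parasites and compound incubated about four days before reading; 0% = median of neutral control wells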
# Settings: intracellular Trypanosoma cruzi in host cells, at 5.01 µM, hits give high values
row,Compound,activity score (inhibition)
1,C[C@H](CO)N1C[C@H](C)[C@H](CN(C)Cc2ccc(C(=O)Nc3ccccc3N)cc2)Oc2ccc(NC(=O)Nc3ccccc3)cc2CC1=O,48.5%
2,C[C@H]1CN([C@@H](C)CO)C(=O)Cc2cc(NC(=O)Nc3cccc4ccccc34)ccc2O[C@@H]1CN(C)S(C)(=O)=O,-12.5%
3,C[C@@H]1CN([C@@H](C)CO)C(=O)Cc2cc(NC(=O)Cc3ccccc3)ccc2O[C@@H]1CN(C)Cc1ccc(Oc2ccccc2)cc1,65.6% (active)
4,COc1ccc(NC(=O)Nc2ccc3c(c2)CC(=O)N([C@@H](C)CO)C[C@H](C)[C@@H](CN(C)CC2CCCCC2)O3)cc1,-4.28%
5,C[C@H](CO)N1C[C@H](C)[C@H](CN(C)C(=O)Nc2ccc(C(F)(F)F)cc2)Oc2c(NC(=O)c3ccncc3)cccc2C1=O,72.4% (active)
6,C[C@@H]1CN([C@H](C)CO)C(=O)c2cc(NC(=O)c3ccncc3)ccc2O[C@H]1CN(C)Cc1ccc(Oc2ccccc2)cc1,85.4% (active)
7,C[C@H]1CN([C@@H](C)CO)C(=O)c2cc(NC(=O)Nc3ccc4c(c3)OCO4)ccc2O[C@@H]1CN(C)Cc1ccc(Oc2ccccc2)cc1,70.1% (active)
8,C[C@H](CO)N1C[C@H](C)[C@H](CN(C)C(=O)Nc2ccc(F)cc2)Oc2ccc(NC(=O)Cc3cn(C)c4ccccc34)cc2CC1=O,-2.27%
9,C[C@@H]1CN([C@H](C)CO)C(=O)c2cc(NC(=O)CCCCCC(=O)Nc3ccccc3N)ccc2O[C@@H]1CN(C)S(=O)(=O)c1ccc(Cl)cc1,15.5%
10,CC(C)NC(=O)Nc1ccc2c(c1)C(=O)N([C@H](C)CO)C[C@H](C)[C@@H](CN(C)Cc1ccc(C(F)(F)F)cc1)OCCCC[C@@H](C)O2,-27.7%
11,COc1ccc(CN(C)C[C@H]2Oc3c(NC(=O)NC4CCCCC4)cccc3C(=O)N([C@@H](C)CO)C[C@@H]2C)cc1,-5.36%
12,COc1ccc(NC(=O)Nc2ccc3c(c2)C(=O)N([C@@H](C)CO)C[C@H](C)[C@@H](CN(C)S(=O)(=O)c2ccc(Cl)cc2)O3)cc1,16.5%
13,C[C@@H]1CN([C@H](C)CO)C(=O)c2cccc(NC(=O)c3nc4ccccc4s3)c2O[C@H]1CN(C)Cc1ccccc1,32.1%
14,COc1ccc(-c2cnc3c(c2)C(=O)N([C@H](C)CO)C[C@H](C)[C@H](CN(C)S(=O)(=O)c2ccccc2)O3)cc1,26.3%
15,C[C@H](CO)N1C[C@H](C)[C@H](CN(C)S(C)(=O)=O)Oc2c(NC(=O)Nc3cccc4ccccc34)cccc2C1=O,-17.4%
16,C[C@@H]1CCCCO[C@H](CN(C)C(=O)c2ccccc2)[C@@H](C)CN([C@H](C)CO)C(=O)c2cc(NC(=O)c3ccccc3)ccc2O1,-16.9%
17,C[C@H](CO)N1C[C@H](C)[C@@H](CN(C)Cc2ccccc2C(F)(F)F)OCc2cn(nn2)CCCC1=O,-23.6%
18,C[C@@H]1CN([C@H](C)CO)C(=O)c2cc(NC(=O)c3ccncc3)ccc2O[C@H]1CN(C)C(=O)Nc1ccc(C(F)(F)F)cc1,1.32%

row,Compound,activity score (inhibition)
1,C[C@@H]1CN([C@@H](C)CO)C(=O)c2cccc(NS(=O)(=O)c3ccc(F)cc3)c2O[C@@H]1CN(C)Cc1ccc(C(=O)O)cc1,-4.66%
2,C[C@H](CO)N1C[C@H](C)[C@H](CN(C)S(=O)(=O)c2ccc(F)cc2)Oc2ncc(-c3ccc(F)cc3)cc2C1=O,30.4%
3,COc1ccc(S(=O)(=O)N(C)C[C@H]2Oc3c(NS(=O)(=O)c4ccc(F)cc4)cccc3C(=O)N([C@H](C)CO)C[C@H]2C)cc1,71.9% (active)
4,COc1cccc(-c2cnc3c(c2)C(=O)N([C@H](C)CO)C[C@H](C)[C@H](CN(C)C(=O)NC(C)C)O3)c1,3.35%
5,C[C@@H]1CN([C@H](C)CO)C(=O)c2cccc(NC(=O)CCCCCC(=O)Nc3ccccc3N)c2O[C@@H]1CN(C)C(=O)Nc1ccccc1,16.9%
6,C[C@@H]1CN([C@H](C)CO)C(=O)c2cccc(NC(=O)c3nc4ccccc4s3)c2O[C@H]1CN(C)S(=O)(=O)c1ccc(Cl)cc1,67.6% (active)
7,C[C@@H]1CN([C@H](C)CO)C(=O)c2cccc(NC(=O)Nc3ccc(F)cc3)c2O[C@@H]1CN(C)Cc1ccc(C(F)(F)F)cc1,-18.6%
8,C[C@@H]1CN([C@H](C)CO)C(=O)Cc2cc(NS(=O)(=O)c3ccc(Cl)cc3)ccc2O[C@@H]1CN(C)S(=O)(=O)c1ccc(Cl)cc1,67.3% (active)
9,C[C@@H]1CN([C@H](C)CO)C(=O)c2cccc(NC(=O)c3nc4ccccc4s3)c2O[C@@H]1CN(C)C,-35.8%
10,C[C@H](CO)N1C[C@H](C)[C@@H](CN(C)Cc2ccccc2)Oc2ccc(NC(=O)Nc3ccc4c(c3)OCO4)cc2C1=O,-2%
11,C[C@@H]1CN([C@@H](C)CO)C(=O)c2cccc(NC(=O)CCCCCC(=O)Nc3ccccc3N)c2O[C@H]1CN(C)C(=O)Nc1cccc2ccccc12,0.294%
12,C[C@@H]1CCCCO[C@@H](CN(C)C(=O)Nc2ccccc2)[C@@H](C)CN([C@H](C)CO)C(=O)c2cc(NC(=O)Nc3ccc(F)cc3)ccc2O1,7.86%
13,COc1ccc(S(=O)(=O)Nc2ccc3c(c2)C(=O)N([C@H](C)CO)C[C@H](C)[C@H](CN(C)Cc2ccc(C(F)(F)F)cc2)O3)cc1,24.5%
14,C[C@H]1CN([C@@H](C)CO)C(=O)c2cccc(NC(=O)c3ccc(-c4nccs4)cc3)c2O[C@H]1CN(C)Cc1ccc(C(=O)O)cc1,-0.442%
15,C[C@@H]1CN([C@H](C)CO)C(=O)CCCn2cc(nn2)CO[C@H]1CN(C)S(C)(=O)=O,-20.6%
16,Cc1noc(C)c1NC(=O)Nc1ccc2c(c1)C(=O)N([C@H](C)CO)C[C@H](C)[C@H](CN(C)S(=O)(=O)c1cccs1)O2,2.68%
17,C[C@@H]1CN([C@H](C)CO)C(=O)c2cc(NC(=O)Cn3cnnn3)ccc2O[C@@H]1CN(C)Cc1ccc(C(F)(F)F)cc1,-1.8%
18,COc1ccc(CN(C)C[C@H]2Oc3c(NC(=O)Nc4ccccc4)cccc3C(=O)N([C@@H](C)CO)C[C@@H]2C)cc1,6.85%
